DT40 TDP1 CPT – qHTS for Inhibitors of human tyrosyl-DNA phosphodiesterase 1 (TDP1): qHTS in cells in presence of CPT. chicken DT40 Tdp1-/-;hTDP1 cells + 20 nM CPT, ATP luminescence, 48 h. hit rate 12% among 420,000. AID 686979, 2013. Potency, µM (highest dose often 46.2 µM), for inactives: at the highest dose activity change, negative = growth inhibition, usual class: inhibitors; also: potency is read from the fitted curve at half-maximal effect; nearly all actives have a fitted effect of over 55% in size
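Chicken DT40 Tdp1-/- cells stably complemented with human TDP1 were seeded at 400 cells/well in medium containing 20 nM camptothecin, exposed to pin-transferred compounds, and grown at 37 °C for at least 48 hr. Viability was read as ATP luminescence.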
LDHA inh – qHTS assay for inhibitors of human lactate dehydrogenase | L-lactate dehydrogenase A chain (Homo sapiens), P00338 | purified LDHA, NADH/diaphorase-resazurin fluorescence; stronger effect = lower value | activity change, % (values are at about 110 or 230 µM) | hit rate 0.15% among 480,000 | AID 1347041, 2019; in the data active = activity change below about -30%; inconclusive = mostly about -25% to -30%;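 also: plate controls were DMSO wells for no effect and wells without enzyme for full effect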
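Remaining NADH was detected by diaphorase (0.133 mg/mL) converting 37 µM resazurin to fluorescent resorufin, read at 0 and 20 minutes. The preceding 5-minute room-temperature reaction used 2 nM LDHA, 0.2 mM sodium pyruvate and 0.06 mM NADH at pH 7.4.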
RORg inh – qHTS for inhibitors of ROR gamma transcriptional activity; Nuclear receptor ROR-gamma (Mus musculus), P51450; Drosophila S2 Gal4-RORgamma UAS-luciferase reporter, 20 h; Potency, µM (doses to about 53.6 µM), for inactives: at the highest dose activity change, negative = inhibition, most hits filed as inhibitors; hit rate 5.4% among 310,000; AID 2551, 2010; also: potency is read from the fitted curve at half-maximal effect; nearly all actives have a fitted effect of over 60% in size
Target sequence (P51450 whole entry, looked up, the tested form may be a part): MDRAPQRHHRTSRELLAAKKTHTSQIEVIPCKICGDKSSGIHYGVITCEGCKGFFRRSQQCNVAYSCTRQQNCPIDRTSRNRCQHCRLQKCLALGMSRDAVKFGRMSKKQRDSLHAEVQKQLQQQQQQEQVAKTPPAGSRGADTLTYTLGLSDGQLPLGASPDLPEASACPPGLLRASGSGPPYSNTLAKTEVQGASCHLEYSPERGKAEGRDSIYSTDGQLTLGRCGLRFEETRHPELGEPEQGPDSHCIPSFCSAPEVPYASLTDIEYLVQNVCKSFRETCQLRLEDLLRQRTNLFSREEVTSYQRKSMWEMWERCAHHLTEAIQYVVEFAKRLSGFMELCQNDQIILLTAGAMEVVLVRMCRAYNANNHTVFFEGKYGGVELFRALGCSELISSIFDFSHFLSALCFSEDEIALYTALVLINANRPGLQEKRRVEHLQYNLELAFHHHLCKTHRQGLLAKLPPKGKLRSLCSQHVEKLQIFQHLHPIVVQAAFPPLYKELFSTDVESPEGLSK
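ROR gamma transcriptional activity was tracked as Gal4-UAS luciferase output in stably transfected Drosophila Schneider cells, with compound added 1 hr before 700 uM copper sulfate induction and a 20 hr ambient-temperature incubation.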
IL1B secr inh – qHTS for Inhibitors of Inflammasome Signaling: IL-1-beta AlphaLISA Primary Screen; hit rate 4.7% among 360,000; THP-1 LPS/ATP IL-1B secretion, AlphaLISA, 16 h; stronger effect = lower value; activity change, % at 57.5 µM; in the data active = activity change below about -50%; inconclusive = mostly about -30% to -49%
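Secreted IL-1B measured by AlphaLISA bead assay after 16 h compound exposure of THP-1 cells; compounds (final up to 57.5 uM) added 1 h before LPS (250 ng/mL) and ATP (1.25 mM) stimulation; lower signal means less secretion.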
DT40 TDP1 no CPT – qHTS for Inhibitors of human tyrosyl-DNA phosphodiesterase 1 (TDP1): qHTS in cells in absence of CPT; DT40 Tdp1-/- hTDP1 cells, no CPT, ATP luminescence, 48 h; Potency, µM (highest dose often 46.2 µM), for the others: at the highest dose activity change, negative = growth inhibition, hits mostly inhibitors; hit rate 15% among 420,000; AID 686978, 2013; also: potency is read from the fitted curve at half-maximal effect; nearly all actives have a fitted effect of over 55% in size
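DT40 Tdp1-/-;hTDP1 cells, no CPT (DMSO vehicle only), 400 cells/well; compounds pin-transferred; ≥48 hr, 37 °C; CellTiter-Glo 30 min RT dark, luminescence read.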
Gal4-VP16 FLuc – VP16 counterscreen qHTS for inhibitors of ROR gamma transcriptional activity; Drosophila S2 Gal4-VP16 UAS-luciferase, luminescence, 20 h; Potency, µM (titrated, usually from 53.6 µM), without a hit: top-dose activity, negative = inhibition, hits mostly inhibitors; hit rate 3.5% among 310,000; AID 2546, 2010;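 also: Gal4-VP16 expression switched on by copper sulfate through the metallothionein promoter; potency is read from the fitted curve at half-maximal effect; nearly all actives have a fitted effect of over 50% in size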
Starred values were filed as active, the others as inactive; ? = inconclusive; / = no result shown; ! = not confirmed by another sample. Only some compounds are listed: those with a hit (about 18% of all), similar ones and a draw of the others. Unless noted, calls follow the shape of the dose curve; as a rule, active = well fitted curve in the direction sought with a large enough effect; inconclusive = small, poorly fitted or top-dose-only effect, or another doubt; inactive = no such curve, though single readings can be large; an effect the other way counts as inactive or inconclusive. Unless noted, % is scaled to controls: 0 for no effect and ±100 for the full control effect.

SMILES | DT40 TDP1 CPT | LDHA inh | RORg inh | IL1B secr inh | DT40 TDP1 no CPT | Gal4-VP16 FLuc
CCOC(=O)c1c(C)[nH]c(C(=O)Cn2c(=O)c3c(ncn3CC)n(Cc3ccccc3)c2=O)c1C | 26µM* | 5 | -11% | -10 | ? | -17%
Cc1cc(C2=NNC(=NC3CC3)SC2)c(C)n1Cc1ccco1 | 16µM* | -1 | ? | 6 | 8.2µM* | -3%
Cc1ccc(/C=N\NC(=O)c2ccc(C)cc2)cc1 | / | -1 | / | / | / | /
C/C1=C\CCC2C(/C=C(\C)CC1)OC(=O)C2CN1CCCCC1 (stereo unspecified) | 10µM* | -7 | 11% | / | ? | 8%
O=C(Nc1cccc2ncccc12)c1cnc2ccccc2n1 | / | 0 | / | / | / | /
CC(C)[C@H](NS(=O)(=O)c1cccc(Cl)c1)C(=O)OCC(=O)N1CCN(c2ccccc2)CC1 | 23µM* | -3 | ? | -11 | 26µM* | -25%
CCn1nc(C)c(NC(=O)CC23CC4CC(CC(C4)C2)C3)c1C | ? | -4 | ? | 47 | 21µM* | -50%
CCc1ccc(CNC2CC2)cc1 | / | -11 | / | / | / | /
CC(Sc1nc(C(F)(F)F)nc2ccccc12)C(=O)Nc1ccc(F)cc1 (stereo unspecified) | / | 1 | / | / | / | /
O=C1C(=Cc2ccc(Cl)cc2)CCc2ccccc21 | 21µM* | -2 | / | -9 | ? | /
CC(C)OCc1ccc(CNC(=O)CC(C)c2ccccc2)cc1 (stereo unspecified) | / | -1 | / | / | / | /
Nc1nc(-c2ccc(Cl)cc2)cc(C(F)(F)F)n1 | -16% | -7 | -24% | -4 | -1% | -7%
CC(C)N1CCN(c2ccc(OCC3COC(Cn4cncn4)(c4ccc(Cl)cc4Cl)O3)cc2)CC1 (stereo unspecified) | ? | 7 | / | -53* | ? | /
CCC(C)[C@@H](CN(N=O)[C@@H](Cc1ccccc1)CN(C)N=O)N(CCc1ccccc1)N=O (stereo partly specified) | 16µM* | 0 | 36% | -2 | 21µM* | -10%
O=C(OCc1ccc(Br)cc1)c1cccnc1 | ? | -3 | -13% | -9 | -6% | 3%
CCc1cccc(NC(=O)C2CCN(S(=O)(=O)c3ccc4c(c3)CC(C)N4C(C)=O)CC2)c1 (stereo unspecified) | 16µM* | -7 | ? | 0 | 21µM* | ?
Cc1cccc(-c2noc(C(C)Oc3ccc(Br)cc3)n2)c1 (stereo unspecified) | / | -4 | / | / | / | /
CCOC(=O)C1=C(CSc2nc(-c3ccccc3)ccc2C#N)OC(N)=C(C#N)C1c1ccccc1 (stereo unspecified) | 3.7µM* | 2 | 0% | 0 | 2.9µM* | 22%
CCc1ccc(NC2=NCC(c3ccccc3)S2)cc1 (stereo unspecified) | -24% | 3 | 8.9µM* | -6 | ? | ?
CCOC(=O)Nc1ccc(NCc2ccc(F)cc2)nc1N | ? | 13 | -15% | -15 | 16µM*! | -6%
CCCc1ccccc1OCCNS(=O)(=O)c1cc2c(cc1C)OCC(=O)N2 | 15µM* | 2 | 16% | -99* | 12µM* | ?
Oc1c(C(Nc2ccccn2)c2ccccn2)ccc2cccnc12 (stereo unspecified) | 0.82µM* | 3 | 1.1µM* | 93 | 0.82µM* | 2.2µM*
CCc1ccc(NC(=O)c2ccccc2SCC(=O)NCc2ccco2)cc1 | / | 5 | / | / | / | /
COc1ccc(-c2c(-c3ccc(OC)cc3O)nc(N)nc2C(F)(F)F)cc1 | / | 5 | / | / | / | /
Cc1ccc2[nH]c(=O)c(CN(Cc3ccccc3)Cc3nnnn3C3CCCC3)cc2c1 | 21µM* | 10 | 34% | -72* | ? | 5%
SMILES | DT40 TDP1 CPT | LDHA inh | RORg inh | IL1B secr inh | DT40 TDP1 no CPT | Gal4-VP16 FLuc
CC(C)(C)NC(=O)C(c1ccnc2ccccc12)n1c(=O)c(-c2cc3ccccc3[nH]2)nc2ccccc21 (stereo unspecified) | ? | 4 | / | 7 | 18µM* | /
Cc1ccc(CN(C)C(=O)c2cc3cc(F)ccc3[nH]2)c(C)c1 | / | 0 | / | / | / | /
O=C(CSc1nc2ccccc2c(=O)n1CCn1cc(Cl)cn1)Nc1ccc(F)c(Cl)c1 | / | 22 | / | / | / | /
Cc1nn(-c2cccc(Cl)c2)c2nc(C(F)(F)F)[nH]c(=O)c12 | ? | -8 | 22% | 3 | 29µM* | -3%
Cc1ccc(C)c(-c2cc(C(=O)O)c3cc(C)cc(C)c3n2)c1 | / | 2 | / | / | / | /
CCNc1oc(-c2ccc(COc3cc(C)ccc3C)o2)nc1C#N | / | -3 | / | / | / | /
COc1ccc(N2CCN(C(=O)CCn3cnc4onc(-c5ccc(F)cc5)c4c3=O)CC2)cc1 | 23µM* | -2 | / | / | ? | /
O=C(CN1CCN(CCN2C(=O)c3cccc4cccc(c34)C2=O)CC1)c1ccc(Cl)cc1 | / | / | -19% | / | / | -1%
CS(=O)(=O)c1ccc(-c2cccc(NC(=O)c3ccco3)c2)nn1 | ? | -3 | / | -8 | 18µM* | /
O=C(CSC1=Nc2ccccc2N=C(c2ccc(F)cc2)C1)Nc1ccccc1 | ? | 1 | / | / | ? | /
COc1cc(NC(=O)c2nn(C)c3c2COc2ccccc2-3)cc(OC)c1OC | 4.6µM* | -1 | / | / | 3.3µM* | /

Source: PubChem BioAssay
